# Source: PubChem BioAssay (NCI)
# Values joined by “and” are separate entries in the source; they are usually repeats but may differ in a detail not shown here. Equal values may be shown once. The panel holds about 83,000 compounds, 20% with a hit somewhere; the sample as a whole holds those more often.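 Each cell line was grown in a 96-well plate and treated with one concentration of compound for 48 hours. Values below 10 were considered active.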 Values without a mark were called inactive. Active and inactive are the calls of the source.
# How the values were obtained:
# Experiment in all cases: NCI-60 one-dose screen, 48 h (100 = growth as untreated, 0 = no growth, -100 = all killed)
# [1] = tested on: SR leukemia; conditions: 10 µM
# [2] = tested on: OVCAR-8 ovarian; conditions: 10 µM
# [3] = tested on: OVCAR-5 ovarian; conditions: 10 µM
# [4] = tested on: OVCAR-4 ovarian; conditions: 10 µM
# [5] = tested on: SK-OV-3 ovarian; conditions: 10 µM
# [6] = tested on: IGROV1 ovarian; conditions: 10 µM
# [7] = tested on: OVCAR-3 ovarian; conditions: 10 µM
# [8] = tested on: NCI/ADR-RES ovarian; conditions: 10 µM
# [9] = tested on: T-47D breast; conditions: 10 µM
# [10] = tested on: BT-549 breast; conditions: 10 µM
# [11] = tested on: MDA-MB-435 melanoma; conditions: 10 µM
# [12] = tested on: SW-620 colon; conditions: 10 µM
# [13] = tested on: MCF7 breast
# [14] = tested on: HCT-116 colon; conditions: 10 µM
# [15] = tested on: HCC-2998 colon; conditions: 10 µM
# [16] = tested on: KM12 colon; conditions: 10 µM
# [17] = tested on: HS 578T breast; conditions: 10 µM
# [18] = tested on: RPMI-8226 leukemia; conditions: 10 µM
SMILES,growth [1],growth [2],growth [3],growth [4],growth [5],growth [6],growth [7],growth [8],growth [9],growth [10],growth [11],growth [12],growth ([13]; 10 µM unless noted),growth [14],growth [15],growth [16],growth [17],growth [18],growth ([13]; 10 µM),growth ([13]; 100 µM)
O=C1C=C(O)C(=O)C=C1O,98.2%,103%,108%,118%,87.9%,111%,107%,101%,93.9%,103%,109%,104%,96.5%,105%,111%,107%,,,,
O=S(=O)(O)c1ccc(Cl)c(Cl)c1,99.8%,114%,112%,106%,103%,122%,123%,106%,105%,,100%,111%,99.9%,105%,104%,111%,120%,,,
Cc1ccc(S(=O)(=O)O)c(C)c1,95.2%,105%,104%,86.5%,95.7%,103%,110%,104%,92.5%,109%,107%,98.8%,,101%,107%,109%,93.8%,,,
CCCC(C)OCC(=O)O (centres undefined),94.5%,97.2%,108%,84.8%,113%,105%,108%,107%,126%,127%,108%,101%,99.9%,101%,106%,101%,117%,,,
CC(=O)OCC1=CC2OC(=O)C3=COC(OC4OC(CO)C(O)C(O)C4O)C1C32 (centres undefined),120%,,111%,129%,108%,71.3%,112%,32.9%,105%,,109%,111%,,123%,300%,107%,,114%,96.7%,78% and 90.4%
CCNCCCCNCCCCNCCCCNCCCCNCC,68.5%,,108%,,118%,,93.4%,122%,72.2%,123%,50.2%,68.3%,101%,92.6%,101%,62.1%,76.2%,82.4%,,
O=C(O)COCC(=O)O,95.3%,98.2%,107%,88.6%,111%,105%,103%,106%,129%,122%,109%,102%,100%,108%,114%,96.4%,117%,,,
CCCCCCCCO,102%,100%,101%,80.1%,111%,114%,107%,102%,105%,107%,99.3%,103%,91.8%,107%,,108%,111%,,,
COC(=O)/C=C1\Sc2cc(F)ccc2NC1=O,95.5%,,83.2%,102%,111%,102%,115%,101%,84.5%,,100%,127%,83.7%,90.1%,126%,107%,121%,92%,,
COc1cc2c(cc1O)CC[C@@H]1C2CC[C@@]2(C)C1CC[C@@H]2O (some centres undefined),15.1%,,-41.5% (active),65.2%,24.1%,25.3%,4.72% (active),-70.7% (active),31.1%,,-46.9% (active),12.1%,16.4%,7.39% (active),,33.5%,,0% (active),,
O=P(O)(O)OCC(O)CO (centres undefined),99.6%,109%,101%,88.3%,106%,,112%,106%,100%,102%,109%,107%,95.6%,102%,107%,105%,106%,,,
O=C(O)CCCC(=O)O,94.7%,99.4%,104%,84.3%,104%,104%,102%,103%,128%,118%,107%,93.1%,101%,100%,103%,92.4%,110%,,,
CC(C)OC(=O)c1cc(NC(=S)OC(C)C)ccc1Cl,70.2%,,,99.1%,95.1%,89.9%,93.9%,25.8%,58.3%,180%,97%,91.4%,95.1%,72.2%,160%,59.5%,-29% (active),83.3%,,
O=C(NCO)c1ccccc1,98.3%,108%,104%,109%,104%,97.2%,104%,109%,102%,,108%,103%,,105%,111%,102%,111%,,,
OCc1cccc2ccccc12,104%,111%,111%,109%,110%,120%,105%,105%,103%,,116%,,96.3%,103%,108%,107%,,,,
CC(=O)c1sc2c(c1OC(=O)c1ccc(Cl)cc1Cl)c(=O)n(-c1ccccc1)c(=S)n2-c1ccccc1,-10.4% (active),,-4.64% (active),,5.36% (active),,24.1%,7.59% (active),61.1%,-24.4% (active),4.71% (active),14%,,-0.425% (active),24.6%,-0.943% (active),-26.8% (active),-43.1% (active),51.2%,6.27% (active) and -47.6% (active)
CSC[C@H](NC(=O)COc1cccc2cnccc12)C(=O)NC(Cc1ccccc1)C(O)C(=O)N1CSC[C@H]1C(=O)NC(C)(C)C (some centres undefined),84.5%,,91.7%,,115%,,101%,106%,111%,105%,103%,105%,114%,121%,108%,116%,86.8%,102%,,
COc1ccc(C(C)C=O)cc1 (centres undefined),102%,109%,117%,110%,109%,116%,108%,104%,97.9%,,113%,,95.9%,101%,109%,107%,,,,
Oc1ccc(Cc2ccccc2)c2cccnc12,5.04% (active),15.5%,37.2%,23.1%,19.9%,-4.71% (active),28.9%,0.0508% (active),25.3%,11%,32.2%,31.4%,14.1%,,26.2%,24.8%,,,,
NCCCN,101%,104%,107%,90%,105%,113%,111%,112%,98.6%,106%,109%,104%,96.7%,109%,112%,107%,104%,,,
